High-throughput results: PubChem BioAssay, National Center for Advancing Translational Sciences (NCATS)
GoLoco inh red – inhibitors of human Gai1-RGS12 GoLoco interaction (red fluorophore). P63096. Gai1:RGS12 GoLoco peptide FP, rhodamine, 10 min. Potency, µM (highest dose often 61.6 µM), hits mostly inhibitors. 0.44% of 230,000 active. AID 880; active = well fitted inhibition curve with a large enough effect, not every such curve was filed as active; inactive = no such curve, though single readings can be large or run the other way; also: nearly all actives have a fitted effect of over 30% in size
Target sequence (P63096 whole entry, looked up): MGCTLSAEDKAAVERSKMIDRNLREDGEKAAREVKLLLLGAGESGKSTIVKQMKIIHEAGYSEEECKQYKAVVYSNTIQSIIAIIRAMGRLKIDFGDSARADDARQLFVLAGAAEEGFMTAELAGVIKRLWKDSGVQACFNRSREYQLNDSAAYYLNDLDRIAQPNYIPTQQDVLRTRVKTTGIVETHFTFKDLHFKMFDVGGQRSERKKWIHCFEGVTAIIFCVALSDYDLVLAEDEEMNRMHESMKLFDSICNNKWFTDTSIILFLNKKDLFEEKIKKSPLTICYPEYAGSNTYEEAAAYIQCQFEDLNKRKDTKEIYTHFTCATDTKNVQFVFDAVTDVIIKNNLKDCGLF
ERG-DNA inh – inhibitors of human ERG Ets domain-DNA interaction; P11308; AID 624246; Potency, µM (titrated, usually from 76.9 µM), hits mostly inhibitors; fluorescence polarization, His-ERG Ets domain / labelled DNA; 0.028% of 370,000 active; active = well fitted inhibition curve with a large enough effect in the polarisation, with a control signal flat; inconclusive = small, poorly fitted or top-dose-only effect, or effect the other way, or a change in a side signal; inactive = no such curve, though single readings can be large or run the other way; the % refers to the polarisation;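 also: polarization taken with two DNA probes labelled with fluorescein and Texas red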
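His-tagged ERG Ets domain (1 uM in the protein solution; 300mM KCl, 50mM Tris-HCl, 1mM EDTA, 1mM DTT, pH 7.5) received compound, then a probe mix of 5 nM fluorescein-DNA and 100nM Texas-615-DNA. Fluorescence polarization was read for both dyes.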
TR SRC2 fluor cs – Texas Red fluorescence interference in TRb-SRC2 counter-screen; AID 1479; TRb/SRC2 Texas Red total fluorescence interference; Potency, µM (doses to about 106 µM); 0.29% of 280,000 active; active = well fitted curve in either direction with a large enough effect; inconclusive = small, poorly fitted or top-dose-only effect
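Human TRb ligand-binding domain at 0.6 uM with 20 nM Texas Red SRC2 peptide in Tris buffer containing 1 uM T3 and 5% DMSO, incubated with compound 5 h at ambient temperature. Total fluorescence (555/632 nm) calculated as parallel + 2 × perpendicular.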
TRb SRC2 PPI – disrupts binding of human TR beta to SRC2. P10828. TRbeta-SRC2 peptide binding, fluorescence polarization; receptor liganded with 1 µM T3. Potency, µM (series often up to 106 µM), actives largely listed as inhibitors. 0.065% of 280,000 active. AID 1469; active = well fitted inhibition curve with a large enough effect; inconclusive = small, poorly fitted or top-dose-only effect, or effect the other way; also: nearly all actives have a fitted effect of over 50% in size
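Human TRb ligand-binding domain (0.6 uM) is mixed with 20 nM Texas Red SRC2 peptide and 1 uM T3; after compound addition and 5 hr at ambient temperature, polarization is measured and normalized to unbound and bound controls.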
Large screens that a line does not name were inactive; ! = not confirmed by another sample; [ ] = dose if it differs, or a comment. Only a selection was taken, and hits are over-represented in it overall.

Oc1cc(CN2COc3ccccc32)c(O)cc1CNC1CCCCC1	none (no result: ERG-DNA inh, TR SRC2 fluor cs, TRb SRC2 PPI)
COc1cccc2c1C(=O)c1c(O)c3c(c(O)c1C2=O)C[C@@](O)(C(=O)CO)C[C@@H]3OC1C[C@@H](N)[C@H](O)[C@H](C)O1 (some centres undefined)	GoLoco inh red 3.5µM, TR SRC2 fluor cs 40µM[fluorescent], TRb SRC2 PPI 14µM (no result: ERG-DNA inh)
C[N+](C)(C)CCC(=O)c1cccc2ccccc12	GoLoco inh red 25µM! (no result: ERG-DNA inh)
COc1ccc2oc(=O)c(C(=O)C[n+]3cccc(C)c3)cc2c1	GoLoco inh red 10µM
Cc1ccc(Nc2nnc(-c3ccc(C)c(S(=O)(=O)N4CCOCC4)c3)c3ccccc23)c(C)c1	TR SRC2 fluor cs 0.014µM[quencher] (no result: GoLoco inh red)
COc1ccc(CNc2nc3ccccc3n2C)c(OC)c1	none
C=C(C)C(=O)OCCN(C)C	none (no result: GoLoco inh red, ERG-DNA inh)
O=c1cnc2cncnc2n1Cc1ccc(F)cc1	none (no result: ERG-DNA inh, TR SRC2 fluor cs, TRb SRC2 PPI)
CC(C)OCC1CO1 (centres undefined)	GoLoco inh red 25µM
Cc1[nH]c(=O)cc2ccccc12	GoLoco inh red 8.9µM
C[C@H](Oc1ccc(Oc2cnc3ccc(Cl)cc3n2)cc1)C(=O)O	none (no result: ERG-DNA inh, TR SRC2 fluor cs, TRb SRC2 PPI)
CC(C)(N=C=O)c1cccc(C(C)(C)N=C=O)c1	none (no result: GoLoco inh red, ERG-DNA inh)
CCCCN1CCC[C@H]1CNC(=O)c1cc(C#N)c2ccccc2c1OC	none (no result: GoLoco inh red, ERG-DNA inh)
CN(C)c1ccc(/C=C/c2ccc3c4ccccc4ccc3[n+]2-c2ccccc2)cc1	TR SRC2 fluor cs 13µM[fluorescent], TRb SRC2 PPI inconclusive
CN1CCC(=C2c3ccccc3Sc3ccccc32)CC1	GoLoco inh red 18µM!
O=C(O)c1ccccc1-c1oc2cc(O)ccc2c(=O)c1Oc1ccccc1	none (no result: ERG-DNA inh)
O=C(O)c1ccccc1-c1c2ccc(=O)cc-2oc2cc(O)ccc12	GoLoco inh red 0.4µM (no result: ERG-DNA inh)
Cc1ccc(CNc2ncnc3onc(-c4ccc(F)cc4)c23)cc1	TR SRC2 fluor cs 0.089µM[quencher] (no result: GoLoco inh red)
C[N+]1(CCCCSc2ccc(O)cc2)CCCCC1	GoLoco inh red 0.63µM
C=C[Si](C)(C)O[Si](C)(C)C=C	none (no result: GoLoco inh red, ERG-DNA inh)
CC(=O)c1c(O)cccc1O	TR SRC2 fluor cs inconclusive (no result: GoLoco inh red, ERG-DNA inh)
CN(C)S(=O)(=O)N1C(=O)c2ccccc2C1=O	none
O[N+]1=CC=CCC1=S.On1ccccc1=S.[Zn]	none (no result: ERG-DNA inh)
COc1cc(/C=N/N2C(=O)C3C4c5ccccc5C(c5ccccc54)C3C2=O)ccc1O (centres undefined)	TR SRC2 fluor cs 0.89µM[quencher]
COc1cccc(CNC(=O)C2CCCN(c3ncnc4onc(-c5ccc(F)cc5)c34)C2)c1 (centres undefined)	none (no result: GoLoco inh red)
O=C(NCCc1csc(-c2ccc(F)cc2)n1)c1c(F)cccc1Cl	TR SRC2 fluor cs 0.0002µM[quencher] (no result: GoLoco inh red)
Cc1cc(=O)[nH]c2ccccc12	none
CC(=O)c1sc(Nc2nc3cc4c(cc3s2)OCO4)nc1C	none
CCCCC(C)/C=C(C)/C=C(\C)C(=O)NC1=CC(O)(/C=C/C=C/C=C/C(=O)NC2=C(O)CCC2=O)C2OC2C1=O (centres undefined)	none (no result: GoLoco inh red, ERG-DNA inh)
COc1ccc(N=Nc2nc3cc(Br)c(Br)cc3n2C)c(OC)c1	GoLoco inh red 1.6µM
Nc1nc(N2CCOCC2)cc(=O)[nH]1	GoLoco inh red 20µM
NS(=O)(=O)c1ccc(NC(=O)Nc2ccccc2F)cc1	none (no result: ERG-DNA inh, TR SRC2 fluor cs, TRb SRC2 PPI)
CNC(=O)c1cc2cc(OC)ccc2oc1=O	none
COc1cccc2c1C(=O)c1c(O)c3c(c(O)c1C2=O)C[C@@](O)(C(C)=O)C[C@@H]3O[C@H]1C[C@H](N)[C@H](O)[C@H](C)O1	GoLoco inh red 1.6µM, ERG-DNA inh 0.79µM, TR SRC2 fluor cs 45µM![fluorescent], TRb SRC2 PPI 22µM!
O=c1n(Cc2ccc([N+](=O)[O-])cc2)c2ccccc2c2nc(-c3ccccc3)nn12	TR SRC2 fluor cs 100µM[quencher] (no result: GoLoco inh red)
CCC(=Nc1ccc(N)cc1)C1=C(O)C(C(=O)OC)C(C)(C)CC1=O (centres undefined)	TR SRC2 fluor cs 45µM[fluorescent], TRb SRC2 PPI 28µM (no result: GoLoco inh red, ERG-DNA inh)
CCn1c(C)c(C2=CCN(S(=O)(=O)c3ccc(C)cc3)CC2)c2ccccc21	none
Cn1c(=O)c(Nc2ccc(Cl)cc2)c2c3c(cccc31)C(=O)c1ccccc1-2	GoLoco inh red 14µM
